BAZ2B block: inhibitors of human BAZ2B bromodomain. AlphaScreen BAZ2B-H3K14Ac peptide displacement. Potency, µM (titrated, usually from 114 µM), most hits filed as inhibitors. 360,000 compounds, 4.4% hits. AID 504333; also: nearly all actives have a fitted effect of over 60% in size
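BAZ2B (50 nM) with biotin-H3(5-23)K14Ac peptide (50 nM) in PBS pH 7.4, 0.01% Tween-20, preformed 30 min, then compound 30 min at room temperature; top concentration 110uM. AlphaScreen streptavidin donor/nickel chelate acceptor beads (10 ug/mL final), 20 min dark, signal read.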
PLK1 PBD block: PLK1 (human) polo-box domain binding inhibition; Plk1 PBD binding of FITC phosphopeptide, fluorescence polarization; 360,000 compounds, 2.8% hits; Potency, µM, most hits filed as inhibitors; also: series mostly up to about 57 µM; nearly all actives have a fitted effect of over 65% in size
JMJD2A Tudor: blocks the human JMJD2A Tudor domain. O75164. AlphaScreen JMJD2A-Tudor / H3K4me3 peptide binding. Potency, µM (top dose mostly 114 µM), usual class: inhibitors. 390,000 compounds, 4.4% hits; also: nearly all actives have a fitted effect of over 50% in size
Target sequence (O75164 whole entry, looked up, the tested form may be a part): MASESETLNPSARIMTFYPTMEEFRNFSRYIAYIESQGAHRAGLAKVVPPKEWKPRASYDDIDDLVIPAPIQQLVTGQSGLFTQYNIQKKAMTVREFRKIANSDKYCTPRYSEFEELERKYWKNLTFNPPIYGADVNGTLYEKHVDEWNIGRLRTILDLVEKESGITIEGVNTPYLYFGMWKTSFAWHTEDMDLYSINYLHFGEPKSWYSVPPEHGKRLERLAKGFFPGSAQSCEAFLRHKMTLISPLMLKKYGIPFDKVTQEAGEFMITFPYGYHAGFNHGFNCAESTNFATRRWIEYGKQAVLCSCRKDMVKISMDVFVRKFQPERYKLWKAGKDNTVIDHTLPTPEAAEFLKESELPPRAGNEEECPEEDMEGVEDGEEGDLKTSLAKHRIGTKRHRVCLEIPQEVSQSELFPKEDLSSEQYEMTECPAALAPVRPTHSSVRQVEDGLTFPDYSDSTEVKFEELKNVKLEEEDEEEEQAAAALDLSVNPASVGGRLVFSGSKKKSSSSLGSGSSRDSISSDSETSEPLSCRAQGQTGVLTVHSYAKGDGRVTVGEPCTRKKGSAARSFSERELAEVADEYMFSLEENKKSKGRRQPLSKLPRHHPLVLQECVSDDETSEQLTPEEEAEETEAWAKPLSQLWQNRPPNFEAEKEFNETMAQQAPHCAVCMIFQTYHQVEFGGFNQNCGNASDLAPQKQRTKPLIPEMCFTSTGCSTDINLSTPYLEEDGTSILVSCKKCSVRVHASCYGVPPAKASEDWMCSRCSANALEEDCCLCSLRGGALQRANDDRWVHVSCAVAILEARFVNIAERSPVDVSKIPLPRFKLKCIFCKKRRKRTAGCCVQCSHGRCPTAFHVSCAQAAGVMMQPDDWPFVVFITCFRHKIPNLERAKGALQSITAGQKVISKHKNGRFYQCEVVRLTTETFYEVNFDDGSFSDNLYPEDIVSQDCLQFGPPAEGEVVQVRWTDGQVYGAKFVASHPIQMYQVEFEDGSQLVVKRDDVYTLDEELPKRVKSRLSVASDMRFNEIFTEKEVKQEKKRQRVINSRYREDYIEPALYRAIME
HP1b chromo inh: blocks HP1-beta chromodomain binding to methylated histone tails. P83916. Potency, µM (highest dose often 114 µM), actives largely listed as inhibitors. 390,000 compounds, 0.56% hits. AlphaScreen HP1-beta / biotin-H3K9me3 peptide binding; also: nearly all actives have a fitted effect of over 70% in size
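Compound inhibition of the preformed complex between 50 nM HP1-beta and 50 nM biotinylated H3K9me3 peptide was read by AlphaScreen. Buffer was PBS pH 7.4 with 0.01% Tween-20. Incubations ran 30 min at room temperature, with 10 ug/mL donor/acceptor beads.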
PI5P4Ka inh: inhibitors of human PI5P4K alpha. P48426. PI5P4Kalpha enzyme, ADP-Glo luminescence, 60 min; active compounds read low. max response, %. 330,000 compounds, 1.2% hits; active = max response of -50% or lower; inconclusive = between -30% and -50%; inactive = -30% or higher; also: value at the top dose of about 77 µM
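ADP-Glo luminescence end-point after a 60 min room-temperature kinase reaction. PI5P4Kalpha and substrate in HEPES pH 7.4 buffer with EGTA, 0.1% CHAPS and 5% DMSO; ATP at 5 microM final.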
G9a block: inhibitors of human histone lysine methyltransferase G9a; Q96KQ7; G9a H3K9 monomethylation, AlphaScreen, 2 h; Potency, µM (titrated, usually from 102 µM), actives largely listed as inhibitors; 350,000 compounds, 8.8% hits; also: nearly all actives have a fitted effect of over 75% in size
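G9a (20 nM) preincubated 15 min RT with compounds, then 500 nM biotinylated H3K9 peptide and 20 uM SAM added; 2 h RT reaction. Monomethyl-H3K9 product detected by AlphaScreen with anti-H3K9me1 antibody, streptavidin donor and anti-rabbit IgG acceptor beads.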
Hits are given with their value; 0 = inactive; ? = inconclusive; - = not tested or not shown; [ ] = another dose, or the depositor's remark. The list is not random: actives were taken first. Their share in the collection is about 12%. Unless noted, calls follow the shape of the dose curve; as a rule, active = well fitted curve in the direction sought with a large enough effect; inconclusive = small, poorly fitted or top-dose-only effect, or another doubt; inactive = no such curve, though single readings can be large; an effect the other way counts as inactive or inconclusive.

SMILES	BAZ2B block	PLK1 PBD block	JMJD2A Tudor	HP1b chromo inh	PI5P4Ka inh	G9a block
CCc1ccc(NC(=O)C2CCN(S(=O)(=O)c3c(C)noc3/C=C/c3ccco3)CC2)cc1	-	-	0	0	-	0
O=C/C=C/c1c(-c2ccccc2)cc2oc3ccccc3cc1-2	3.55µM	0	6.31µM	6.31µM	?	8.91µM
CCOc1ccccc1N1CCN(C2=C(NS(=O)(=O)c3cccs3)C(=O)c3ccccc3C2=O)CC1	8.9µM	0	8.9µM	?	0	?
CCN(CC)CCCN1C(=O)c2oc3ccccc3c(=O)c2C1c1cccnc1 (stereo not given)	0	0	?	0	0	50µM
CN(C)CCNc1nc(-c2ccco2)c2c(c1C#N)CC(C)(C)OC2	0	0	0	0	-	0
O=C(NC1CCCCC1)C(c1ccccc1)n1c(=O)c(-c2ccco2)nc2ccccc21 (stereo not given)	-	?	-	-	-80	-
COc1ccc(OC)c(CNC(=O)Cc2ccc(NC(=O)N3CCSc4ncccc43)cc2)c1	0	-	0	0	-	0
COc1cc(/C=C2\C(=O)N(CCC#N)N=C2C)ccc1OCC(=O)Nc1ccccc1	0	1.3µM	0	0	0	0
O=C(COc1ccc2ccccc2c1)NN1C(=O)c2ccccc2C1=O	0	27µM	89µM	0	0	0
Cc1cc(C)c(/C=C(\C#N)C(N)=S)c(C)c1	0	0	0	0	0	45µM
Cc1ccc(-c2nn3c(-c4ccccc4)nnc3c3ccccc23)cc1	0	-	0	0	-	0
CCc1cccc(NC(=O)CSc2nc3ccsc3c(=O)n2CC)c1	0	-	0	0	-	0
C/C(=N\NC(=S)Nc1ccccc1C)C1Cc2ccccc2C(=O)O1 (stereo not given)	0	0	0	0	0	50µM
Cc1cccc(NC(=S)Nn2cnnc2)c1C	?	?	0	0	0	-
COc1ccc(-c2cc(=O)c3ccc(F)cc3[nH]2)cc1	-	-	-	-	-	0
CCc1c(-c2ccc(Br)cc2)ncn1Cc1cccc(-c2ccccc2)c1	-	0	-	-	0	-
Oc1c(C(c2ccccc2)N2CCc3ccccc3C2)sc2ncnn12 (stereo not given)	0	?	31.6µM	?	0	3.98µM
S=c1[nH]cc(-c2ccc(Cl)cc2)n1Cc1ccccc1	0	0	0[11.4 µM]	0	0	?
COc1ccc(CSc2nc3ccncc3n2CC(=O)Nc2cc(C)cc(C)c2)cc1	0	-	0	0	-	?
C[C@@H]1CN([C@H](C)CO)S(=O)(=O)c2ccc(C#CC3CCCC3)cc2O[C@H]1CN(C)C(=O)Cc1ccccc1	-	0	-	-	0	-
COc1ccc(C(C(=O)NC2CCCC2)N(CCO)C(=O)Cn2nnc(-c3ccc(C)o3)n2)cc1OC (stereo not given)	0	0	0	0	0	28µM
CCn1c(-c2c[nH]c3ccccc23)n[nH]c1=S	0	0	4µM	0	-	1.3µM
CCSC1=NC(=O)/C(=C2/C=Cc3ccccc3N2CC)S1	7.08µM	0	28.2µM	?	0	?
COc1cccc(CNC(=O)c2ccc(-c3nc(CS(=O)c4ccccc4)c(C)o3)cc2)c1 (stereo not given)	0	-	0	0	-	?
O=C(NC(=S)Nc1ccc(N2CCCCC2)cc1)c1ccco1	45µM	0	40µM	16µM	-	?
SMILES	BAZ2B block	PLK1 PBD block	JMJD2A Tudor	HP1b chromo inh	PI5P4Ka inh	G9a block
O=C(C[n+]1ccc(CCSc2ccc(F)cc2)cc1)c1ccccc1	0	1.9µM	?	45µM	-53	22µM
CC1CCN(S(=O)(=O)c2ccc3nc(NCc4ccccc4)ccc3c2)CC1	0	-	0	0	-	0
CCOC(=O)C(C(C)C)C(N)Cc1ccc(F)cc1 (stereo not given)	50.1µM	0	?	0	0	0
O=C(/C(=C/c1ccncc1)n1ccnc1)c1ccc(Cl)cc1Cl	0	27µM	?	0	0	?
COc1ccc(Cl)cc1C(=O)NNC(=O)c1cc2ccccc2o1	-	0	0	0	0	-
COc1ccc(S(=O)(=O)Nc2ccc(NC(C)=O)cc2)cc1OC	0	0	0	0	-	0[12.7 µM]
CCc1cc(=O)oc2cc(OCC(=O)NCc3ccccn3)ccc12	0	26.7µM	?	0	0	0
COc1cccc(-n2c(=O)c3cc(OC)c(OC)cc3n(CC(=O)Nc3cc(C)[nH]n3)c2=O)c1	50µM	0	0	0	0	?
CN(C)CCNC(=O)/C(=N\O)c1ccccn1	?	0	0	0	0	50µM
